# The supplement of paper PMC6555819
# Legend:
# Assay in all cases: PBM binding z-score (relative to random genomic background probes); higher = stronger binding; sequences stand for … in GC…GCGATTGACAGCGTAGAATGAAGG
# [1] = test system: PPARg:RXRa DBDmut IVT, anti-RXR (DBD mutation: RXRa K156A/R161A, NR concentration 270 nM, RXRa partner concentration 90 nM)
# Outline: (§1)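 The probes on custom Agilent 4×180K protein-binding microarrays were double-stranded, with 34-nt variable regions bearing direct-repeat seeds, single-nucleotide variants, half-site ablations and random human genomic background sequences. Incubation lasted 1 h with ligand-free nuclear receptor dimers in PBS pH 7.4, 2% milk, 0.02% Triton X-100, 1 mM DTT, 0.2 mg/mL BSA and 0.4 mg/ml salmon testes DNA. Antibodies against each partner (one per run) detected bound dimers, and fluorescence scans were regression-normalized. Binding z-scores take the random background probes as reference.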
# [2] = test system: PPARg:RXRa IVT, anti-PPARg (NR concentration 270 nM, RXRa partner concentration 90 nM)
# Outline: as §1
# [3] = test system: PPARg DBDmut:RXRa IVT, anti-PPARg (DBD mutation: PPARg1 K132A/R137A, NR concentration 270 nM, RXRa partner concentration 90 nM)
# Outline: as §1
# [4] = test system: PPARg DBDmut IVT, anti-PPARg (DBD mutation: PPARg1 K132A/R137A, NR concentration 270 nM)
# Outline: as §1
# [5] = test system: PPARg homodimer (NR concentration 180 nM)
# Outline: as §1
# [6] = test system: PXR:RXRa (NR concentration 270 nM, RXRa partner concentration 90 nM)
# Outline: as §1
# [7] = test system: PXR homodimer (NR concentration 270 nM)
# Outline: as §1
# [8] = test system: RARa:RXR (NR concentration 270 nM, RXRa partner concentration 90 nM)
# Outline: as §1
# [9] = test system: RARa homodimer (NR concentration 270 nM)
# Outline: as §1
# [10] = test system: RARb:RXRa (NR concentration 270 nM, RXRa partner concentration 90 nM)
# Outline: as §1
Sequence,PBM binding z-score [1],PBM binding z-score [2],PBM binding z-score [3],PBM binding z-score [4],PBM binding z-score [5],PBM binding z-score [6],PBM binding z-score [7],PBM binding z-score [8],PBM binding z-score [9],PBM binding z-score [10]
GGAATGAGGGCAAGTTGATAGCAGAGTTTGATGG,4.98,3.82,1.16,-0.0155,1.37,1.05,1.87,0.695,0.0185,2.64
ATCTCTAGTTAAAAGTTCAGTGAATCCCGAGGAT,0.0721,0.398,0.853,1.16,1.56,1.9,2,1.03,1.8,2.2
CTCGAAAGGTCGTTTGAGGTGAGTATACGGATAA,0.353,1.91,1.09,0.474,1.54,5.25,0.584,4.16,-0.088,3.89
ATCTCTAAGTAACCAAGTTCAGTGAATGCCGAAC,-0.304,0.256,0.36,0.891,0.71,1.3,1.61,0.788,0.561,1.16
TCTGCCAGGTCAGTTGGTCAGCTAACGAGCTGCC,1.26,1.9,-0.28,0.0313,0.213,0.349,-0.79,0.976,-1.08,3.29
CGAACGAGGGCATGAGTTGATAGCGAATGCCGAT,3.22,2.24,-0.216,-0.415,0.483,0.461,-0.235,0.351,-0.349,1.97
CGAACTAGGTCAAGGACAGTTAATCTCCGCACGC,8.24,8.35,2.25,0.939,1.62,1.5,0.185,1.87,0.669,3.76
ACTAGCAGGCCAAGTTTGGGTCATTCAAACAAAG,0.974,1.1,-0.68,-0.939,0.745,1.08,-0.0146,1.73,-0.276,1.69
ATATGTAGGTTAGCGGGTCATTCAGTTTGCGCAT,7.62,7.02,2.14,1.79,2.58,3.07,5.07,2.89,1.16,2.31
AGAATGAGGTTAATATCAGGGAAACAGAATACAT,2.82,2.7,1.02,0.794,0.975,1.2,0.575,1.74,1.04,1.55
TCTCGGAGGACACGAAAGGTTAGAGCTCGACATC,1.49,0.57,-0.609,-0.116,0.402,0.853,-0.519,1.52,0.215,2.48
ATCTCTAGGTAAAGATAGTTCAGTGCATGCAAAT,2.3,1.49,1.11,1.06,0.899,1.1,1.29,0.26,0.906,0.853
TCGCCTAGGTCATTCAGGGGCCAGTATAGAAAGC,2.54,2.19,-0.243,-0.908,1.82,2.3,-0.0121,3.36,-0.254,3.96
CCTGCTAGGTCATGGGCAGCTAATCTACAGTATG,4.17,3.73,0.149,-0.33,1.36,1.1,-0.682,2.68,0.607,3.83
CGTCCAAGGTCAGCAGGTCAGTGAAAGCGACGTG,2.94,3.8,0.0823,-0.0279,3.81,3.7,0.523,4.76,0.465,5.34
GCTAGCAGGACATTTGGGTCACTCAATGACGGGC,1.29,2.12,-1.17,-1.5,-0.156,0.607,0.862,0.611,-0.875,1.16
GGAACGAGGGCAAGTTGATAGCTGAGTTTGATGG,3.45,2.67,0.246,-0.342,0.0769,0.535,0.363,0.267,-0.269,2.57
TAGCCTAGGTCAGATCGGGCCAATATACGCTATA,0.525,1.37,-0.296,-0.715,0.782,2.21,-0.489,1.9,-0.0136,2.94
TCTGCTAGGTCAACGATGTTCAGCTAATCTGCTA,4.36,4.43,0.0539,0.546,0.745,1.4,-0.689,2,-0.343,4.15
TAGCCTAGGTCAGGCGGGCCAGTATAGTGTCGGC,0.604,1.7,-0.617,-0.515,-0.227,0.158,-0.632,0.923,-0.619,3.16
CGTCCAAGGTCAATGCTAGGTCAGTCAAAGCATT,3.29,3.92,0.558,-0.362,4.74,4.84,1.29,5.75,1.17,5.36
TCTGCTAGGTCACCGATGGTCAGCTAATCTGCTA,4.6,4.81,0.945,0.734,0.378,1.91,-1.04,2.75,-1.39,4.36
ATATCTAGGTTATCGGGTCATTCAGTTTGCGCAT,7.52,7.5,1.81,3.17,3.91,3.94,8.08,3.87,2.26,2.89
TTACCAGGGTGAGCTGAGGTCGTTGATCCAACTC,0.596,1.4,-1.02,-0.726,0.323,5.42,0.925,2.13,-0.657,1.24
